Rows were chosen to be rich in hits. Some 1.7% of all compounds tested hit in one or more screens of this group.
GSTO1 inh: blocks human GSTO1 in RBBP9 counter-screen; P78417; recombinant GSTO1, activity-based probe fluorescence polarization; inhibition, % at 5.96 µM; 300,000 compounds, 1.1% hits;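 active = inhibition above the campaign mean inhibition plus 3 SD, cut at about 35% in these data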;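 also: 0% = GSTO1-1 with DMSO and 100% = wells lacking GSTO1-1 enzyme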
LYPLA1 inh: blocks human lysophospholipase 1, a PME1 counter-screen | recombinant LYPLA1, FP-Rh probe fluorescence polarization | inhibition, % at 5.9 µM | 320,000 compounds, 0.16% hits | AID 2174;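 active = inhibition above the mean of all tested compounds plus 3 SD, set per campaign, cut at about 14% in these data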;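 also: inhibitors block serine hydrolase probe labeling of LYPLA1 so polarization falls; 0% = enzyme with DMSO and 100% = wells lacking LYPLA1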
Target sequence (O75608 whole entry, looked up): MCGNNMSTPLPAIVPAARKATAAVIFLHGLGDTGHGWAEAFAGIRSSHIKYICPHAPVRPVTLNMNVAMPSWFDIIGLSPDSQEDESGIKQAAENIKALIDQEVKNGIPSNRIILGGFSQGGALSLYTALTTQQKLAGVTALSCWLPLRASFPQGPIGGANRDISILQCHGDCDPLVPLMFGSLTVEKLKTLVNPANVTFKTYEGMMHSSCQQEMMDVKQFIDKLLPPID
PAD4 inh: inhibitors of human PAD4 | inhibition, % at 6.36 µM | Q9UM07 | recombinant PAD4, RCA probe fluorescence polarization | 330,000 compounds, 0.41% hits;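 active = percent inhibition above a cutoff equal to the mean of all tested compounds plus 3 SD, cut at about 15% in these data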;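 also: 0% = PAD4 with RCA probe and DMSO and 100% = probe without PAD4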
LYPLA2 inh: counter-screen for PME1 inhibitors: inhibitors of human LYPLA2 | recombinant LYPLA2, FP-Rh probe fluorescence polarization | inhibition, % at 5.9 µM | 320,000 compounds, 0.38% hits | AID 2177;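 active = inhibition above the screen-wide mean plus 3 SD, limit set per campaign, cut at about 26% in these data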;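 also: 0% = LYPLA2 with DMSO and 100% = wells lacking LYPLA2 enzyme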
Target sequence (O95372 whole entry, looked up): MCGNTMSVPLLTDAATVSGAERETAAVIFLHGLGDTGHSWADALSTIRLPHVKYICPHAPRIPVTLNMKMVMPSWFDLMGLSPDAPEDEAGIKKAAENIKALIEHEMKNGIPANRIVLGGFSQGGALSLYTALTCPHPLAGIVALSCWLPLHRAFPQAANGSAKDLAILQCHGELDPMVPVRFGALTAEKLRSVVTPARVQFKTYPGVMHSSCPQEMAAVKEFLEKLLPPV
ZTA DNA inh: counter-screen for EBNA-1 inhibitors: inhibitors of Epstein-Barr virus ZTA | inhibition, % at 11 µM | P03206 | 320,000 compounds, 0.15% hits | ZTA-DNA binding, fluorescence polarization; in the data active = inhibition above about 33%
EBNA-1 inhibitor: blocks EBNA-1 binding to DNA | EBNA-1 DNA binding, fluorescence polarization | inhibition, % at 14.8 µM | 300,000 compounds, 0.34% hits | AID 1950; in the data active = inhibition above about 28%
EBNA-1 inh conf: EBNA-1 (EBV) inhibition, confirmation; shares compounds with EBNA-1 inhibitor; Recombinant EBNA-1 DBD, Cy5-DNA fluorescence polarization; inhibition, % at 14.8 µM; 830 compounds, 35% hits;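 active = mean inhibition across replicates above a set limit taken from the earlier primary screen, cut at about 28% in these data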;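 also: plate controls were EBNA-1 protein with DMSO for no effect and wells lacking EBNA-1 for full effect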
ZTA counter trip: counter-screen for EBNA-1 inhibitors: Epstein-Barr virus ZTA inhibitors, triplicate | Zta-ZRE DNA binding, Cy5 fluorescence polarization | inhibition, % at 11.1 µM | shares compounds with EBNA-1 inhibitor | AID 2328 | 830 tested, under 10 active;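 active = mean inhibition over triplicates above a set limit taken from the primary EBNA-1 screen, cut at about 37% in these data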;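 also: purified full length Zta protein with Cy5 labeled ZRE DNA probe; 0% = Zta with DMSO and 100% = wells lacking Zta protein; inhibitors lower polarization by freeing the labeled DNA probe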
* marks the source's active call; other numbers are inactive results.

Screening COc1ccc(N(C(=O)c2cnccn2)C(C(=O)NC2CCCCC2)c2ccc(Cl)cc2)cc1 (stereo not drawn) returned GSTO1 inh 5, LYPLA1 inh 0, PAD4 inh 3, LYPLA2 inh 3, ZTA DNA inh -16 and EBNA-1 inhibitor -16.
For Cc1ccc(-c2nn3c(C)nnc3s2)cc1NC(=O)c1ccc(-c2ccc(Cl)cc2Cl)o1 the results were GSTO1 inh -6, LYPLA1 inh -6, PAD4 inh 2, LYPLA2 inh -8, ZTA DNA inh 13, EBNA-1 inhibitor 37*, EBNA-1 inh conf 2 and ZTA counter trip -11.
`COc1ccc(CNC(=O)COC(=O)/C=C/c2ccc(Cl)cc2)cc1` gave GSTO1 inh 5, LYPLA1 inh -2, PAD4 inh 0, LYPLA2 inh -3, ZTA DNA inh 6 and EBNA-1 inhibitor 3.
For CC1CCC2C(=O)N(c3ccccc3OC(=O)c3ccccc3F)C(=O)C2C1 (stereo not drawn) the results were GSTO1 inh 8, LYPLA1 inh 2, PAD4 inh 3, LYPLA2 inh 4, ZTA DNA inh 2 and EBNA-1 inhibitor -7.
Screening Cc1cc(C)nc(OC(C(=O)O)C(OCCc2ccccc2)(c2ccccc2)c2ccccc2)n1 (stereo not drawn) returned GSTO1 inh 9, LYPLA1 inh 1, PAD4 inh -6, LYPLA2 inh -2, ZTA DNA inh 2, EBNA-1 inhibitor 28*, EBNA-1 inh conf 2 and ZTA counter trip 6.
`CCOC(=O)c1c(C)[nH]c(C(=O)COC(=O)CNC(=O)c2ccc(Cl)cc2Cl)c1C` gave GSTO1 inh 0, LYPLA1 inh 2, PAD4 inh 0, LYPLA2 inh 0, ZTA DNA inh 12, EBNA-1 inhibitor 96*, EBNA-1 inh conf 26 and ZTA counter trip 4.
For COC(=O)c1cc(NC(=O)Cn2c(=O)oc3ccccc32)cc(C(=O)OC)c1 the results were GSTO1 inh 4, LYPLA1 inh -10, PAD4 inh 3, LYPLA2 inh -15, ZTA DNA inh 3, EBNA-1 inhibitor 65*, EBNA-1 inh conf 38* and ZTA counter trip -7.
Screening COc1ccccc1N1CCN(C(=S)Nc2ccc(S(=O)(=O)N3CCOCC3)cc2)CC1 returned GSTO1 inh -1, LYPLA1 inh 0, PAD4 inh -3, LYPLA2 inh 6, ZTA DNA inh -6 and EBNA-1 inhibitor -21.
For NC(=O)Cn1nc2sc3ccccc3n2c(=O)c1=O the results were GSTO1 inh -2, LYPLA1 inh -3, PAD4 inh 0, LYPLA2 inh -9, ZTA DNA inh 15 and EBNA-1 inhibitor 3.
For CCOc1ccc2oc(C(=O)NNC(=O)c3ccccc3O)c(C)c2c1 the results were GSTO1 inh 14, LYPLA1 inh -4, PAD4 inh -3, LYPLA2 inh -5, ZTA DNA inh -11, EBNA-1 inhibitor 73*, EBNA-1 inh conf 6 and ZTA counter trip 1.
`Cc1cc(NC(=O)CSc2nc3ccccc3c(=O)n2Cc2ccc(F)cc2)no1` gave GSTO1 inh 6, LYPLA1 inh -6, PAD4 inh 2, LYPLA2 inh -5, ZTA DNA inh -2, EBNA-1 inhibitor 57*, EBNA-1 inh conf 23 and ZTA counter trip 14.
`CCC1C(=O)N=C(SCC(=O)Nc2cccc3ccccc23)NC1=O` (stereo not drawn) gave GSTO1 inh 5, LYPLA1 inh -3, PAD4 inh 11, LYPLA2 inh 1, ZTA DNA inh 2 and EBNA-1 inhibitor 9.
Screening O=C(Cn1nnc(-c2ccc(CN3CCOCC3)cc2)n1)Nc1nc(-c2ccccc2)cs1 returned GSTO1 inh -12, LYPLA1 inh -21, PAD4 inh -6, LYPLA2 inh -25, ZTA DNA inh -2, EBNA-1 inhibitor 48*, EBNA-1 inh conf 5 and ZTA counter trip 7.
For COc1cc(OC)cc(C(=O)OCC(=O)NC2CCCCCC2)c1 the results were LYPLA1 inh -2, PAD4 inh -3, LYPLA2 inh -2 and ZTA DNA inh 3.

High-throughput results: PubChem BioAssay, The Scripps Research Institute Molecular Screening Center
